ATXN viability: Viability Counterscreen for Primary qHTS for Inhibitors of ATXN expression; S2 cells (HEK-293 line with an ATXN2-luciferase reporter) viability, CellTiter-Fluor protease fluorescence, 24 h; Potency, µM (highest dose often 56.7 µM), hits mostly cytotoxic; actives 0.49% (n = 400,000); AID 651635, 2014; further: nearly all actives have a fitted effect of over 40% in size
ATXN2 expr inh: Primary qHTS for Inhibitors of ATXN expression; HEK-293 ATXN2-luciferase reporter, luminescence, 24 h; Potency, µM (series often up to 57 µM), inactives show at the top dose activity change, negative = inhibition, most hits filed as inhibitors; actives 0.72% (n = 360,000); AID 1745845, 2022; further: on the % scale 0 is the no-effect control and ±100 the full control effect; nearly all actives have a fitted effect of over 55% in size
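ATXN2-luciferase reporter cells (luciferase flanked by upstream and downstream ATXN2 gene portions) were treated 24 h at 37 °C with compounds at up to 57 uM. SteadyGlo luminescence gave expression; GF-AFC fluorescence gave viability.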
HepG2 tox-1: qHTS for Inhibitors of TGF-b: Cytotox Counterscreen | HepG2 CAGA-GFP viability, ATP luminescence, 18 h | Potency, µM (top dose mostly 46.1 µM), inactives show at the highest dose activity change, negative = cytotoxicity, actives largely listed as cytotoxic | actives 0.76% (n = 410,000) | AID 588856, 2011
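HepG2 CAGA-GFP cells (1000/well, DMEM with 1% FBS) received compound, then TGF-beta at 500 pg/mL final, and were incubated 18 hours at 37 degrees C. Viability was read by CellTiter-Glo luminescence. Media-only wells were set as complete cell-killing and DMSO as no toxicity.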
TGFb inhibitor: qHTS for Inhibitors of TGF-b; Potency, µM (doses to about 46.1 µM), without a hit: at the top dose activity, negative = inhibition, most hits filed as inhibitors; AID 588855, 2011; actives 1.2% (n = 410,000); HepG2 CAGA-GFP TGF-b/SMAD3 reporter, GFP fluorescence, 18 h; TGF-beta stimulated, 500 pg/mL final; further: on the % scale 0 is the no-effect control and ±100 the full control effect; nearly all actives have a fitted effect of over 65% in size
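Inhibition was scored as loss of TGF-beta-induced (500 pg/mL final, 18 hours, 37 degrees C) GFP in HEPG2 cells carrying a CAGA-GFP reporter, in DMEM with 1% FBS. Well GFP was summed per cell; Activity was normalised to unstimulated and stimulated DMSO wells, then concentration-response fitting.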
Apoferritin bind: qHTS Assay for Identification of Novel General Anesthetics; apoferritin/1-aminoanthracene competitive binding, fluorescence; Potency, µM (titrated, usually from 77.5 µM), inactives show at the top dose activity change, negative = displacement, most hits filed as inhibitors; Ferritin light chain (Equus caballus), P02791; actives 0.074% (n = 350,000); AID 485281, 2010; further: on the % scale 0 is the no-effect control and ±100 the full control effect; nearly all actives have a fitted effect of over 20% in size
Target sequence (P02791 2-175 limits assumed): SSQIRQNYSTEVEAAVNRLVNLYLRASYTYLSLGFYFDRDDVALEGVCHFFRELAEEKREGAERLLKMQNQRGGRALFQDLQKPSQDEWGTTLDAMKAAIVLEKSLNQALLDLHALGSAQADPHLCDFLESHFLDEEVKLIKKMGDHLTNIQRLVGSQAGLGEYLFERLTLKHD
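Read-out: endpoint 1-AMA fluorescence, excitation 380 nm and emission 535 nm, after compounds sit 10 min at room temperature with 10 uM horse-spleen apoferritin in 50% saturated 1-AMA/PBS. Values come from four-parameter Hill fits.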
TGFb confirm: qHTS for Inhibitors of TGF-b: Confirmation of Cherry Picks | shares compounds with TGFb inhibitor | HepG2 CAGA-GFP TGF-b reporter, GFP fluorescence, 18 h; cells stimulated with TGF-beta, 500 pg/mL | Potency, µM (doses to about 46.1 µM), without a hit: top-dose activity, negative = inhibition, most hits filed as inhibitors | actives 63% (n = 1,600) | AID 720534, 2013; further: on the % scale 0 is the no-effect control and ±100 the full control effect; nearly all actives have a fitted effect of over 65% in size
HepG2 tox-2: qHTS for Inhibitors of TGF-b: Cytotox Counterscreen for Cherry Picks; Potency, µM (doses to about 46.1 µM), without a hit: at the highest dose activity, negative = cytotoxicity, actives largely listed as inhibitors; AID 720535, 2013; HepG2 CAGA-GFP viability, ATP luminescence, 18 h; cells stimulated with TGF-beta, 500 pg/mL; shares compounds with TGFb inhibitor; actives 27% (n = 1,600); further: on the % scale 0 is the no-effect control and ±100 the full control effect; nearly all actives have a fitted effect of over 70% in size
CCL64 TGFb inh: qHTS for Inhibitors of TGF-b: CCL64 Cells Orthogonal Assay for Cherry Picks. shares compounds with TGFb inhibitor. CCL64 CAGA-GFP reporter, TGF-b stimulated, GFP fluorescence, 18 h. Potency, µM (highest dose often 46.1 µM), for the others: at the top dose activity, negative = inhibition, hits mostly inhibitors. actives 41% (n = 1,600); further: nearly all actives have a fitted effect of over 65% in size
TGFb COP inh: qHTS for Inhibitors of TGF-b: Hit Validation in HepG2 Cells using COP promoter; shares compounds with TGFb inhibitor; AID 720537, 2013; Potency, µM (series often up to 46.1 µM), for inactives: top-dose activity, negative = inhibition, hits mostly inhibitors; actives 3% (n = 1,600); HepG2 COP-GFP TGF-b reporter, GFP fluorescence, 18 h; cells stimulated by added recombinant TGF-beta; further: nearly all actives have a fitted effect of over 70% in size
Active calls of the source: *; i = inactive; ? = inconclusive; . = no result given; [ ] = remark or other dose. Shown are actives, neighbours in structure and some others; about 2.4% of the full set was active somewhere. The call rests on the fitted dose curve; in most records, active means well fitted curve in the direction sought with a large enough effect; inconclusive means small, poorly fitted or top-dose-only effect, or another doubt; inactive means no such curve, though single readings can be large; an effect the other way counts as inactive or inconclusive. Potency means the concentration at half of the fitted maximal effect.

SMILES	ATXN viability	ATXN2 expr inh	HepG2 tox-1	TGFb inhibitor	Apoferritin bind	TGFb confirm	HepG2 tox-2	CCL64 TGFb inh	TGFb COP inh
O=C1NCN(c2ccccc2)C12CCN(C(c1ccccc1)c1nnnn1C1CCCC1)CC2 (stereo unspecified)	?	-24.4%	-1.8%	11.2µM*	.	?	2.5%	20.6µM*	3.4%
Nc1nc(F)nc2c1ncn2[C@@H]1O[C@H](CO)[C@@H](O)[C@H]1O	3.16µM*	2.51µM*	-36.6%	0.794µM*	.	0.581µM*	0.461µM*	1.16µM*	25.4%
COc1cc2c3c(c1OC)Oc1ccc(cc1)C[C@H]1c4c(cc(OC)c(OC)c4Oc4ccc(cc4)C[C@@H]3N(C)CC2)CCN1C	.	?	-35.4%	-10.4%	.	.	.	.	.
O=C(CN1CCCCC1)c1ccccc1Cl	i	2.0%	-20.5%	?	-12.6%	.	.	.	.
CC(O)=C(C#N)C(=O)Nc1cc(Br)ccc1Br	.	8.3%	.	.	.	.	.	.	.
CCCCC[C@H]1CCCCC[C@@H](O)C[C@@H](O)[C@@H](O)/C=C/C(=O)O1	i	2.2%	.	.	.	.	.	.	.
Cc1ccccc1C(=O)Nc1ccc(C(=O)OCc2cc(=O)n3nc(C4CC4)sc3n2)cc1	?	?	-23.3%	9.6%	-12.0%	.	.	.	.
CC12CCC3C(CCC4(O)CC(O)CCC34C=NO)C1(O)CCC2C1=COC(=O)C1 (stereo unspecified)	?	?	-42.5%	1µM*	.	11.6µM*	1.03µM*	0.291µM*	57.2%
O=C(O)CCC(CP(=O)(O)O)C(=O)O (stereo unspecified)	.	.	.	.	-0.2%	.	.	.	.
COC(=O)C1=C(c2ccc(-c3ccccc3)c(F)c2)C[C@@H]2CC[C@H]1N2C(=O)NCc1ccco1	?	?	-15.6%	?	.	8.2µM*	?	?	58.3%
COc1ccc(C[C@H]2NC[C@H](O)[C@H]2OC(C)=O)cc1	?	0.1µM*	-19.6%	0.224µM*	1.9%	0.0731µM*	0.651µM*	0.103µM*	-1.3%
CCCCN=C[C@]12CCC(O)CC1(O)CCC1[C@@H]2CC[C@]2(C)[C@H](C3C=CC(=O)O3)CCC12O (stereo partly specified)	i	?	-67.6%	3.55µM*	5.4%	?	1.16µM*	1.46µM*	41.4%
c1ccc2c(CN3CCCCCC3)c[nH]c2c1	i	-7.4%	-34.4%	-17.5%	-10.7%	.	.	.	.
COc1cc(CN2CCc3nc(N4CCN(c5ccccn5)CC4)ncc3C2)cc(OC)c1OC	?	?	-28.1%	-31.3%	-10.1%	.	.	.	.
COc1ccc(C(c2nnnn2C2CCCCC2)N2CCC3(CC2)C(=O)NCN3c2ccccc2)cc1 (stereo unspecified)	?	?	-44.2%	?	.	?	-21.1%	18.4µM*	-3.9%
CCNC1(c2cccs2)CCCCC1=O (stereo unspecified)	i	.	.	.	.	.	.	.	.
Cc1cc(C)cc(NC(=O)Cn2cc(C(=O)c3cccs3)c3ccccc32)c1	?	-32.3%	-26.4%	?	-9.8%	.	.	.	.
CCCCn1nnnc1C(c1cccc2ccccc12)N1CCC2(CC1)C(=O)NCN2c1ccccc1 (stereo unspecified)	?	-38.4%	-4.6%	17.8µM*	.	14.6µM*	?	?	59.9%
COC(=O)C1=C(c2ccc(OC(F)(F)F)cc2)C[C@@H]2CC[C@H]1N2C(=O)N1CCC(C)CC1	28.2µM*	?	3.2%	6.31µM*	.	16.4µM*	?	?	50.3%
COC(=O)C1=C(c2ccc(F)cc2OCc2ccccc2)C[C@@H]2CC[C@H]1N2C(=O)NCc1ccccc1OC	?	0.0%	-24.7%	?	.	?	-12.9%	?	1.2%
C[C@H]1CCC/C=C/[C@@H]2C[C@H](O)C[C@H]2[C@@H](O)/C=C/C(=O)O1	?	?	-40.9%	-108.9%	.	0.058µM*	0.13µM*	?	78.2%
COC(=O)C1=C(c2ccc(-c3ccccc3)c(F)c2)C[C@@H]2CC[C@H]1N2C(=O)NCCO	i	-22.0%	-25.6%	-11.7%	.	.	.	.	.
c1ccc(C2c3ccccc3-n3nncc3CN2CC2CCCCC2)cc1 (stereo unspecified)	i	-19.4%	-9.8%	11.2µM*	.	18.4µM*	?	25.9µM*	25.6%
O=[N+]([O-])c1ccc(N2CCOCC2)c2c1no[n+]2[O-]	.	.	-100.6%	3.16µM*	.	18.4µM*	13µM*	5.17µM*	?
C[C@H]1C[C@@H](C)C(=O)[C@@H]([C@H](O)CC2CC(=O)NC(=O)C2)C1	i	1.12µM*	-20.9%	0.708µM*	-6.9%	1.03µM*	?	0.326µM*	25.0%
COC(=O)C1=C(c2ccc(-c3ccccc3)c(F)c2)C[C@@H]2CC[C@H]1N2C(=O)NCc1cc(C)oc1C(F)(F)F	?	?	-5.3%	1.58µM*	.	?	-15.3%	?	30.3%
COc1cc2c3cc1Oc1cc(ccc1O)C[C@@H]1c4c(cc(OC)c(O)c4Oc4cccc(c4)C[C@@H]3N(C)CC2)CC[N+]1(C)C	i	12.4%	1.5%	-0.1%	.	.	.	.	.

Source: PubChem (National Center for Advancing Translational Sciences (NCATS))
